# Sampled rows, rich in hits. Any-hit rate of the full collection: about 22%.
# Pf growth 48h: P. falciparum growth inhibition at 48 hours (one generation); P. falciparum luciferase growth in erythrocytes, 48 h; Potency, µM (top dose mostly 28.7 µM), for the others: top-dose activity change, negative = inhibition, hits mostly inhibitors; hit rate 5.9% among 310,000; AID 504832; also: potency is read from the fitted curve at half-maximal effect; % is scaled to controls: 0 for no effect and ±100 for the full control effect
#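 Compounds are pin-transferred into medium, infected erythrocytes (2% hematocrit, 0.1% parasitemia final) are added, and plates sit one parasite generation at 37 C in 5% CO2. Detection reagent is then added and luminescence measured.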
# LmPK inh: inhibitors of Leishmania mexicana pyruvate kinase. Q27686. purified LmPK, Kinase-Glo ATP luminescence, 1 h. Potency, µM (titrated, usually from 57.5 µM), without a hit: at the highest dose activity change, negative = inhibition, usual class: inhibitors. hit rate 0.37% among 290,000; also: potency is read from the fitted curve at half-maximal effect; % is scaled to controls: 0 for no effect and ±100 for the full control effect
# Target sequence (Q27686 whole entry, looked up): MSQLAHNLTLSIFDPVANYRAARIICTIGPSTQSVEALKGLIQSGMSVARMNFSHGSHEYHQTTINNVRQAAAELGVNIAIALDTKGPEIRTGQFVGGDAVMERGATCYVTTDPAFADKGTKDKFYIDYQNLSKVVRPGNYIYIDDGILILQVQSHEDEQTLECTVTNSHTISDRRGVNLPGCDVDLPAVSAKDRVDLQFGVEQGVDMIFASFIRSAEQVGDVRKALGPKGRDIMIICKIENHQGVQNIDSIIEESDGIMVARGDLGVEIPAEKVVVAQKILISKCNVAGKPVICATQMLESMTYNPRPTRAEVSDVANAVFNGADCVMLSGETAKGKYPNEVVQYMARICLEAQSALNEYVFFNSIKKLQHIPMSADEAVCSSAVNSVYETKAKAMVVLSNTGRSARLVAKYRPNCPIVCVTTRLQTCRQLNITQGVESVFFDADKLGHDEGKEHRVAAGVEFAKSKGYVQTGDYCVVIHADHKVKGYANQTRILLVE
#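 Screened at intermediate enzyme activity to detect both inhibitors and activators: LmPK at 0.1 nM, with a 0.5 nM enzyme column as activation reference. PEP 0.5 mM, ADP 0.1 mM; ATP detected by luminescence after 1 h.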
# CHX counter: counter-screen hit for Shiga toxin inhibitors, cycloheximide. cell reporter, cycloheximide protein synthesis inhibition counterscreen. max response, %. hit rate 12% among 300,000. AID 2314; in the data active = max response mostly above about 13%, no sharp cut-off; inactive = mostly below about 14%; also: read at 38.3 µM for the half of the compounds with a filed dose; 0% is about no effect
# Pf growth 96h: P. falciparum growth inhibition at 96 hour, primary screen for plastid delayed-death inhibitors. P. falciparum luciferase reporter growth, 96 h. Potency, µM (titrated, usually from 28.7 µM), without a hit: top-dose activity change, negative = inhibition, most hits filed as inhibitors. hit rate 6.9% among 320,000; also: potency is read from the fitted curve at half-maximal effect; % is scaled to controls: 0 for no effect and ±100 for the full control effect
#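 Two-generation exposure (96 h) targets delayed-death phenotype. Reporter parasites carrying integrated firefly luciferase, in red cells at 2% hematocrit and 0.05% parasitemia final, kept at 37 C, 5% CO2; luminescence loss indicates inhibition.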
# Shiga inhibitor: inhibitors of Shiga toxin in Vero cells. Vero cells, Shiga toxin protein synthesis inhibition reporter. inhibition, % at 38.7 µM. hit rate 9.2% among 290,000; in the data active = inhibition mostly above about 28%, no sharp cut-off; inactive = mostly below about 43%; also: 0% is about no effect
# * marks the source's active call; other numbers are inactive results; i = inactive; u = inconclusive; x = no result shown; + = active, no number; [ ] = another dose, or the depositor's remark. Unless noted, calls follow the shape of the dose curve; as a rule, active = well fitted inhibition curve with a large enough effect; inconclusive = small, poorly fitted or top-dose-only effect, or another doubt; inactive = no such curve, though single readings can be large or run the other way.
SMILES,Pf growth 48h,LmPK inh,CHX counter,Pf growth 96h,Shiga inhibitor
O=C(COc1ccc(Br)cc1CO)Nc1ccccc1F,83%,-3%,29*,3%,77*
Cc1cc(=O)oc2cc(NC(=S)NCc3ccccn3)ccc12,21%,-1%,17,-7%,34*
CCCCn1nc(C(=O)NCC2COc3ccccc3O2)c2ccccc2c1=O (configuration not stated),10µM*,x,x,u,x
CCc1noc(C)c1C(=O)N(Cc1ccccc1)c1c(N)n(CCOC)c(=O)[nH]c1=O,5%,x,x,-15%,x
O=C(NCc1cccnc1)c1cc(-c2ccco2)on1,105%,-4%,44*,4%,75*
CCOc1ccccc1NC(=O)c1nnn(-c2ccc3c(c2)OCCO3)c1N,30%,-5%,26*,u,64*
Cc1nc(SCC(=O)Nc2ccccn2)n[nH]1,7%,-5%,7,-15%,-7
O=C(Nc1ccncc1)c1ccc2c(c1)OCCO2,46%,-10%,31*,-7%,66*
Cc1ccc(S(=O)(=O)NNC(=O)C(O)(c2ccccc2)c2ccccc2)cc1,11%,-2%,0,2.1µM*,-16
O=C(CCCOc1ccccc1)Nc1cccnc1,-4%,0%,-2,u,-4
CCOC(=O)c1sc(NC(=O)/C=C/c2c(F)cccc2Cl)nc1C,9%,-2%,40*,56%,-7
N#C/C(=C(/O)C(Cl)(Cl)Cl)c1nc2ccccc2[nH]1,13%,-12%,13*,35%,18
CCOc1ccc(C(=O)Nc2nnc(SCC(=O)NCC3CCCO3)s2)cc1OCC (configuration not stated),1%,-7%,1,8%,-7
CCOc1cc(/C=N/NC(=O)c2ccncc2)cc(Cl)c1OS(C)(=O)=O,23%,-1%,6,-22%,-11
NC(=O)c1cc(N2C(=O)C=CC2=O)ccc1Cl,2.3µM*,7%,20,0%,-2
O=C(O)CC(NC(=O)OCc1ccccc1)c1ccc(Br)cc1 (configuration not stated),25%,0%,-3,x,-7
O=C(COc1ccc(Br)cc1)Nc1cc(S(=O)(=O)N2CCCCC2)ccc1N1CCCCC1,-12%,1%,-3,1.9µM*,-3
CC1CCN(C(=O)CSCc2ccc(Cl)cc2)CC1,x,1%,35*,133%,31
COc1ccc(-c2cc(C(=O)Nc3cc(S(=O)(=O)N4CCOCC4)ccc3N3CCOCC3)c3ccccc3n2)cc1,u,-4%,12,u,6
Cc1cccc(C(=O)N/N=C/c2ccc[nH]2)c1,0%,0%,24*,81%,80*
CC(=O)Nc1ccc(N2C(=O)CSC2c2cccc(Br)c2)cc1 (configuration not stated),-8%,1%,5,18%,-9
O=C(Nc1ccc2oc(-c3ccccc3)nc2c1)c1ccco1,68%,1%,94*,u,78*
O=C(NCCc1ccccc1)c1ccc(Cl)nc1,388%,6%,33*,-27%,60*
COc1cc(C(=O)NNC2=NC(C)(C)Cc3cc(C)c(C)cc32)cc(OC)c1OC,10%,0%,-4,-21%,-12
N#C/C(=N\Nc1ccc(Cl)cc1)C(=N)N1CCCCC1,255%,6%,23,376%,+
SMILES,Pf growth 48h,LmPK inh,CHX counter,Pf growth 96h,Shiga inhibitor
CCOc1cc(/C=N/Nc2nc(C)cc(=O)[nH]2)ccc1O,u,8%,-2,7%,-6
Cc1cccc(NC(=S)N=Nc2c(O)n(CN3CCOCC3)c3ccccc23)c1C,4.7µM*,7%,1,1%,-7
C#Cc1ccc([C@@H]2C=C(C(=O)N3CCN(Cc4ccccc4)CC3)O[C@H](OCC)[C@H]2CCCO)cc1,u,9%,-3,6.6µM*,-3
COc1cc2c(cc1NC(=O)C(C)OC(=O)C1CC(=O)N(Cc3ccco3)C1)oc1ccccc12 (configuration not stated),x,12%,38*,123%,73
Cc1ccc(-c2csc(N)n2)s1,90%,0%,23*,174%,50
CCOc1ccc(Br)cc1S(=O)(=O)Nc1ncn[nH]1,3%,1%,3,16%,-9
CC(=O)N1CCN(C(=O)COC(=O)COc2ccc(C#N)cc2)CC1,-27%,x,x,4%,x
O=C(CCCn1c(SCC(=O)Nc2ccccc2Cl)nc2ccccc2c1=O)NCC1CCCO1 (configuration not stated),u,0%,-1,-3%,-4
CCCC(=O)NC(c1ccc2c(c1)OCO2)c1cc(Cl)c2cccnc2c1O (configuration not stated),u,3%,2,-2%,-5
N=c1c(C(=O)NCCc2ccccc2)cc2c(=O)n3ccccc3nc2n1CC1CCCO1 (configuration not stated),2.1µM*,4%,-5,u,-11
N#Cc1c(NC(=O)c2cc([N+](=O)[O-])ccc2N2CCOCC2)sc2c1CCCC2,u,1%,30*,u,+
CCOC(=O)N1CCN(C(=O)c2cc(COc3ccc4ncccc4c3)on2)CC1,u,5%,-2,i,-8
CCC(C)NC(=S)Nc1ccccc1 (configuration not stated),u,2%,10,u,-3
O=C(c1ccc2oc(CCc3ccccc3)nc2c1)N1CC[C@H](O)C1,147%,5%,38*,7.4µM*,85*
COc1cccc(NC(=O)C2CCCC2)c1,-9%,x,x,61%,x
CCCC(=O)C1=C(O)C(C(=O)OC)C(C)(C)CC1=NCc1ccccc1 (configuration not stated),u,0%,0,7.4µM*,-5
O=C(CCl)Nc1cccc2ncccc12,2.3µM*,-4%,-2,1%,-13
COc1cccc(NC(=O)CN2C(=O)CSc3nc(C)cc(C)c32)c1,0%,0%,-1,-19%,-1
Brc1ccc(-c2cnc(-c3cccs3)o2)cc1,88%,-5%,36*,-10%,92*
O=C(Nc1nc2nccc(-c3ccccc3)n2n1)c1ccccc1,74%,-3%,22*,117%,60
C#C[C@]1(O)CC[C@@H]2[C@H]3CCC4=CCCC[C@@H]4[C@@H]3CC[C@@]21C,-10%[12.8 µM],x,x,-17%[12.8 µM],x
Cc1cc(=O)oc2cc(NC(=O)c3cccc(S(=O)(=O)N(C)C)c3)ccc12,0%,4%,28*,-8%,66*
C[C@H](N)C(=O)N[C@@H](Cc1ccc(F)cc1)C(=O)N[C@@H](CCCN=C(N)N)C(=O)N[C@@H](CC1CCCCC1)C(=O)N[C@@H](CCCCN=C(N)N)C(=O)N[C@@H](Cc1ccc(O)cc1)C(N)=O,x,x,7,x,-6
CC(=O)c1cccc(OCc2cc(C(=O)N(C)C(C)c3ccccn3)no2)c1 (configuration not stated),4%,0%,8,44%,17
CCCCC(=O)NC(=S)Nc1cccc(C(=O)O)c1,34%,0%,9,u,60*
COCc1nc2oc3ccccc3c(=O)c2cc1C(=O)OC,147%,-22%,12*,168%,46*
Cc1cc(C(=O)CSc2nnc(Nc3ccccc3F)s2)c(C)n1CC1CCCO1 (configuration not stated),x,13%,11,0%,-3
Cc1ccc(NC(=O)/C(=C\c2ccccc2)NC(=O)/C=C/c2ccccc2)cc1,u,8%,5,u,4

# Source: PubChem (National Center for Advancing Translational Sciences (NCATS))
